How the values were obtained:
Assay in all cases: DAPPL (digital affinity profiling via proximity ligation, sequencing); 10 mM Tris-HCl pH 7.5, 50 mM NaCl, 1 mM DTT, 4% glycerol, room temperature, 30 min; GST-TFs on glutathione beads, 16-mer random dsDNA library, 0.1% formaldehyde crosslink after washing; high values mean tight binding
FLI1 = target: T1, FLI1 (Homo sapiens, UniProt Q01543 1-452); settings: protein: recombinant; tags: N-terminal GST; dsDNA, one strand shown
T1 sequence: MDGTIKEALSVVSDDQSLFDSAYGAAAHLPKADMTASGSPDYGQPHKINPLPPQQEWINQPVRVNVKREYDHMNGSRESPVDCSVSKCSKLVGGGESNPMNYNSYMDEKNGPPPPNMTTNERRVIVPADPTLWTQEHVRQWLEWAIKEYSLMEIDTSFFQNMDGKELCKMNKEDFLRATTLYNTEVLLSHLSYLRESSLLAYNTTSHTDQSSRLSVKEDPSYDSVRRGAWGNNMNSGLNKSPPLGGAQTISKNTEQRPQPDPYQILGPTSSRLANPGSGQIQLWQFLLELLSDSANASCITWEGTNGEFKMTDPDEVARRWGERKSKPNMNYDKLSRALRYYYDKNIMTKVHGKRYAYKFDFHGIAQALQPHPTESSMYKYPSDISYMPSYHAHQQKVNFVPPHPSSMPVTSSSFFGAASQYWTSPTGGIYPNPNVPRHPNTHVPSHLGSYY
Procedure, shortened: (§1)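 Yeast served to express human transcription factors as GST fusions, which were then captured on glutathione beads and labelled with DNA barcodes. Pooled with a tag-only sample, they were incubated with 200 nmole of a 16-mer random double-stranded DNA library for 30 min at room temperature in Tris/NaCl/DTT/glycerol buffer, washed, crosslinked with 0.1% formaldehyde, ligated by proximity, amplified by PCR and sequenced. Dividing each hexamer's read frequency for a factor by its frequency for the tag-only sample gives the binding signal.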

ELK1 = target: T2, ELK1 (Homo sapiens, UniProt P19419 1-428); settings: protein: recombinant; tags: N-terminal GST; dsDNA, one strand shown
T2 sequence: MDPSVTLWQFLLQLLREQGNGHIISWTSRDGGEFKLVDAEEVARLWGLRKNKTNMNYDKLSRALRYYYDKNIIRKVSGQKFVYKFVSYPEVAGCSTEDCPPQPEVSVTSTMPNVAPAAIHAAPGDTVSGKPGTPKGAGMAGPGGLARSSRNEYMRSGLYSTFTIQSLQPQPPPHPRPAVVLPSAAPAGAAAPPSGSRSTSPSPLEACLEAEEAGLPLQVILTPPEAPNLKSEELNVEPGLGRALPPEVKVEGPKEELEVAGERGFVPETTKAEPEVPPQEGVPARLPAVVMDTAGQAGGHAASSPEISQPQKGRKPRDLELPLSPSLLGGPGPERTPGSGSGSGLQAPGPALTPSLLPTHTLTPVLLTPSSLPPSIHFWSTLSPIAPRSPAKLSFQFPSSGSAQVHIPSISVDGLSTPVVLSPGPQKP
Procedure, shortened: as §1

GABPA = target: T3, GABPA (Homo sapiens, UniProt Q06546 1-454); settings: protein: recombinant; tags: N-terminal GST; dsDNA, one strand shown
T3 sequence: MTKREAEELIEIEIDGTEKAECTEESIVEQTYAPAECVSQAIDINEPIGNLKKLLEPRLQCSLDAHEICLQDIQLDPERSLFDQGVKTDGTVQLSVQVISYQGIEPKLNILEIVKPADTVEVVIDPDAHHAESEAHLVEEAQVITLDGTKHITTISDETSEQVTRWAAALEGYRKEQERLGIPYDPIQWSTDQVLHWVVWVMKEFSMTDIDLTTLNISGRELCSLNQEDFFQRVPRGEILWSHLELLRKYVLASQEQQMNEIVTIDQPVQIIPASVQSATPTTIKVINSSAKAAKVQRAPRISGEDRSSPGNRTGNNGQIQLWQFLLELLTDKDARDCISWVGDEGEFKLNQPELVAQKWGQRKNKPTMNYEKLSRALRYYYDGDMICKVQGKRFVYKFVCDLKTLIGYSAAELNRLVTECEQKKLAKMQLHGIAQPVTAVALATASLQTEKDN
Procedure, shortened: as §1

ERG = target: T4, ERG (Homo sapiens, UniProt P11308 1-479); settings: protein: recombinant; tags: N-terminal GST; dsDNA, one strand shown
T4 sequence: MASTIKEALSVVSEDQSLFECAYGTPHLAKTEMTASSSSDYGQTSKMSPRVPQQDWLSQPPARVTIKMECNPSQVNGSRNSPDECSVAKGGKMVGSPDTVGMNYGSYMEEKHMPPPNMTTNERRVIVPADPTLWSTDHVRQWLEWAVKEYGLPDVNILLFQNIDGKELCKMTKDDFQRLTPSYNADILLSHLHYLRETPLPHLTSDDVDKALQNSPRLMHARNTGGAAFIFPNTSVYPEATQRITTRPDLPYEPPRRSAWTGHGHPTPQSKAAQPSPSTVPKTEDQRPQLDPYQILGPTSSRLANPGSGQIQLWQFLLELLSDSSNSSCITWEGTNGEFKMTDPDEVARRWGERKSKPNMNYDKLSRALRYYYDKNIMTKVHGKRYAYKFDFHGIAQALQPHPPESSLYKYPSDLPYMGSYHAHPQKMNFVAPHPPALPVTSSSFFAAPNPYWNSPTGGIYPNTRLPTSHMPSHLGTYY
Procedure, shortened: as §1

ELF1 = ELF1 (Homo sapiens, UniProt P32519 1-619); settings: protein: recombinant; tags: N-terminal GST; dsDNA, one strand shown
Sequence of ELF1 (P32519 whole entry): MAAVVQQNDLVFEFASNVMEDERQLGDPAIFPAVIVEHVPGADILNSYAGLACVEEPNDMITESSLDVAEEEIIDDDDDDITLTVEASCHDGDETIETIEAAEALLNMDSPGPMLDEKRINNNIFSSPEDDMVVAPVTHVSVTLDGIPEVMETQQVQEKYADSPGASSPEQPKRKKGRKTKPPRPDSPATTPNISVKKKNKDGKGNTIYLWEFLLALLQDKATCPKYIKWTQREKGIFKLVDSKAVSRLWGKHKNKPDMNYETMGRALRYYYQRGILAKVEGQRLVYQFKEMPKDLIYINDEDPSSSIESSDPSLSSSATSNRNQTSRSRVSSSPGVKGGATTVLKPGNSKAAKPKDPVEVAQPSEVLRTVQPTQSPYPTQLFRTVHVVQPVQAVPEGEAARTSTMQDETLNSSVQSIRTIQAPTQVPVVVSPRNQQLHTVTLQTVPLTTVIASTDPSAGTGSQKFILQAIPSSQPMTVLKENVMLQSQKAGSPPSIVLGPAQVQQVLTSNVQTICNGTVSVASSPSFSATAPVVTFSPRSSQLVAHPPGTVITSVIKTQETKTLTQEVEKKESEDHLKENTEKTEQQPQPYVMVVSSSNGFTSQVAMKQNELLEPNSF
Procedure, shortened: as §1

EHF = target: T5, EHF (Homo sapiens, UniProt Q9NZC4 1-300); settings: protein: recombinant; tags: N-terminal GST; dsDNA, one strand shown
T5 sequence: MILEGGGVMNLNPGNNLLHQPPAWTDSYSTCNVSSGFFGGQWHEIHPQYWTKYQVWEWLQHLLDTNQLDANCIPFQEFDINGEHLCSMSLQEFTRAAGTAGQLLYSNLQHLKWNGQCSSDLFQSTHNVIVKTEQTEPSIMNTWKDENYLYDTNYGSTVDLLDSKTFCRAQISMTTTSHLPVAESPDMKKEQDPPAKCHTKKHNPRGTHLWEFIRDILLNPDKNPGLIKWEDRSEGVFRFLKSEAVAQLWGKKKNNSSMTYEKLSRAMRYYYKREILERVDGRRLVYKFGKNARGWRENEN
Procedure, shortened: as §1

SPI1 = SPI1 (Homo sapiens, UniProt P17947 1-270); settings: protein: recombinant; tags: N-terminal GST; dsDNA, one strand shown
Procedure, shortened: as §1

SPIB = SPIB (Homo sapiens, UniProt Q01892 1-262); settings: protein: recombinant; tags: N-terminal GST; dsDNA, one strand shown
Sequence of SPIB (Q01892 whole entry): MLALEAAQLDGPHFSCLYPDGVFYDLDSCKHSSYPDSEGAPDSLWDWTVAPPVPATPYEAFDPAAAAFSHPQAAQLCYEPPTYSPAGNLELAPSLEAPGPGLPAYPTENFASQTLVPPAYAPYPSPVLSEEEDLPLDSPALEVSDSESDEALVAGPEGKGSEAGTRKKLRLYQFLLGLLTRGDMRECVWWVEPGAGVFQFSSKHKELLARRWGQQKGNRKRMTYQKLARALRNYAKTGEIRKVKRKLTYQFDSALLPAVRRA
Procedure, shortened: as §1

ELK3 = target: T6, ELK3 (Homo sapiens, UniProt P41970 1-407); settings: protein: recombinant; tags: N-terminal GST; dsDNA, one strand shown
T6 sequence: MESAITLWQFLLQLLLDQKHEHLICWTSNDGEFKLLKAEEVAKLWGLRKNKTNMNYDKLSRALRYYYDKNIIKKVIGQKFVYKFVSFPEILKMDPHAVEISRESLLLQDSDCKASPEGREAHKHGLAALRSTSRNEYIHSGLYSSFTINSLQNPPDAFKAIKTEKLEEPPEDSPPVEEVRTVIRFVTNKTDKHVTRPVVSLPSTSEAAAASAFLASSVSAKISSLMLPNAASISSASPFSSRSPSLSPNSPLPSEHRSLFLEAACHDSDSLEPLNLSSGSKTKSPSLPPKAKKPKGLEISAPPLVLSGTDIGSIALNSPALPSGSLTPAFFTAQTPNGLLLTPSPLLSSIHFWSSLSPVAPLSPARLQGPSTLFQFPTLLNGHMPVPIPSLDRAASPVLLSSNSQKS
Procedure, shortened: as §1

FEV = target: T7, FEV (Homo sapiens, UniProt Q99581 1-238); settings: protein: recombinant; tags: N-terminal GST; dsDNA, one strand shown
T7 sequence: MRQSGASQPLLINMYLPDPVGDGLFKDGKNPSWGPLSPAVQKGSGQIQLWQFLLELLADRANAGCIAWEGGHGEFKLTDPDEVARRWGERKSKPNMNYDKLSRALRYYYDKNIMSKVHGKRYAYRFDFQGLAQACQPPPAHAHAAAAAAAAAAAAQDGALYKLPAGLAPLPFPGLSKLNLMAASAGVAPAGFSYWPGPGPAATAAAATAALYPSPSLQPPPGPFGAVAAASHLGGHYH
Procedure, shortened: as §1

ETV5 = ETV5 (Homo sapiens, UniProt P41161 1-510); settings: protein: recombinant; tags: N-terminal GST; dsDNA, one strand shown
Sequence of ETV5 (P41161 whole entry): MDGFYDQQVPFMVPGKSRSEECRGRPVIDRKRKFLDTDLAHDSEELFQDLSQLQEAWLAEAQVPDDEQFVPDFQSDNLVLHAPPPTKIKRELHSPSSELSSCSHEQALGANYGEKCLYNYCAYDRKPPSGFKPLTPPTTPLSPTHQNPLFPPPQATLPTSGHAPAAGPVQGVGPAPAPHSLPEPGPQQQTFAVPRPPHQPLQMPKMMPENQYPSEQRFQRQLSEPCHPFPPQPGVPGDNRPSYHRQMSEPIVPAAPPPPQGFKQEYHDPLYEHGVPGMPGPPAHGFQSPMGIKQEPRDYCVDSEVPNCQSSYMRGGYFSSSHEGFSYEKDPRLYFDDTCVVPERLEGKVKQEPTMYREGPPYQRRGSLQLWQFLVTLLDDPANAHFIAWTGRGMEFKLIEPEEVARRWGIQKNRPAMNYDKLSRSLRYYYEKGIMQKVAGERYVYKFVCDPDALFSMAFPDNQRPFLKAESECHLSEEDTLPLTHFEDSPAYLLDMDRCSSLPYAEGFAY
Procedure, shortened: as §1

HSF1 = HSF1 (Homo sapiens, UniProt Q00613 1-529); settings: protein: recombinant; tags: N-terminal GST; chain copies: 3; dsDNA, one strand shown
Sequence of HSF1 (Q00613 whole entry): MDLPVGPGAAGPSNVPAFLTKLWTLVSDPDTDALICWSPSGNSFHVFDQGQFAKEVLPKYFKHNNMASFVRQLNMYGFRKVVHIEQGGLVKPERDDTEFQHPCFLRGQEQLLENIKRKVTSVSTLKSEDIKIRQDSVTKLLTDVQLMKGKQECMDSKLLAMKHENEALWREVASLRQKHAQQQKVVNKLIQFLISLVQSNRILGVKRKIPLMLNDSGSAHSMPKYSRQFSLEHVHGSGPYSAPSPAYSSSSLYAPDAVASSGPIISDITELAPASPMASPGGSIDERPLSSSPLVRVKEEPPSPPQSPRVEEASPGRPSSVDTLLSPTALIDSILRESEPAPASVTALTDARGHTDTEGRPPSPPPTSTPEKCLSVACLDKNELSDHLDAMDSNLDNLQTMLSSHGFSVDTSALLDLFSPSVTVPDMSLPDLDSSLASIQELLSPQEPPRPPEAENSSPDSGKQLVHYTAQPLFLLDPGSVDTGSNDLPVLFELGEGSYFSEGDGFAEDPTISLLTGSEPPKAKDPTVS
Procedure, shortened: as §1

SPIC = target: T8, SPIC (Homo sapiens, UniProt Q8N5J4 1-248); settings: protein: recombinant; tags: N-terminal GST; dsDNA, one strand shown
T8 sequence: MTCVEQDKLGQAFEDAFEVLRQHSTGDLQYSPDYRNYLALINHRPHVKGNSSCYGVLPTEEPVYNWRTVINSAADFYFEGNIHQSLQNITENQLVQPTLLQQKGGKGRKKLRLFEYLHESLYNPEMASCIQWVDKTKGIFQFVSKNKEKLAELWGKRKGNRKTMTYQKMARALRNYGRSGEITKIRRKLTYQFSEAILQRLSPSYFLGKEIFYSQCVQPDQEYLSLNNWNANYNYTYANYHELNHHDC
Procedure, shortened: as §1

ELF4 = ELF4 (Homo sapiens, UniProt Q99607 1-663); settings: protein: recombinant; tags: N-terminal GST; dsDNA, one strand shown
Sequence of ELF4 (Q99607 whole entry): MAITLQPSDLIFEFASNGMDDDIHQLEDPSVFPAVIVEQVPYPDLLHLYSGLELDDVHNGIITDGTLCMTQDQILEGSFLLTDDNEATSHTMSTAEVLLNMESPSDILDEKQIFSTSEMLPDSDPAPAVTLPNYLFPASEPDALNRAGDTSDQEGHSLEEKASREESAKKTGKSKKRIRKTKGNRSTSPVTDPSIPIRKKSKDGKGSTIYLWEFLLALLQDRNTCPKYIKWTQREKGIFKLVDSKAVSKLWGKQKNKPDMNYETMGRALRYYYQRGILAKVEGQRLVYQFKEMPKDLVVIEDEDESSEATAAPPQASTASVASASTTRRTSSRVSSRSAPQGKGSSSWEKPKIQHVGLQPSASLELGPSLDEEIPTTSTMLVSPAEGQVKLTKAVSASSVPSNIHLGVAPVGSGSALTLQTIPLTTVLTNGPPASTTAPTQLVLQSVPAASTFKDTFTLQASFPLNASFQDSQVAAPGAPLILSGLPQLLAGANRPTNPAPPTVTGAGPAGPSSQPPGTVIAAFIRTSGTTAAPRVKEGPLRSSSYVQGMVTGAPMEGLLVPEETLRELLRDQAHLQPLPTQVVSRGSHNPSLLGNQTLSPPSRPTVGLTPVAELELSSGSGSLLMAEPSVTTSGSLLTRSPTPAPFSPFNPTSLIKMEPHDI
Procedure, shortened: as §1

ELK4 = target: T9, ELK4 (Homo sapiens, UniProt P28324-2 1-405); settings: protein: recombinant; tags: N-terminal GST; dsDNA, one strand shown
T9 sequence: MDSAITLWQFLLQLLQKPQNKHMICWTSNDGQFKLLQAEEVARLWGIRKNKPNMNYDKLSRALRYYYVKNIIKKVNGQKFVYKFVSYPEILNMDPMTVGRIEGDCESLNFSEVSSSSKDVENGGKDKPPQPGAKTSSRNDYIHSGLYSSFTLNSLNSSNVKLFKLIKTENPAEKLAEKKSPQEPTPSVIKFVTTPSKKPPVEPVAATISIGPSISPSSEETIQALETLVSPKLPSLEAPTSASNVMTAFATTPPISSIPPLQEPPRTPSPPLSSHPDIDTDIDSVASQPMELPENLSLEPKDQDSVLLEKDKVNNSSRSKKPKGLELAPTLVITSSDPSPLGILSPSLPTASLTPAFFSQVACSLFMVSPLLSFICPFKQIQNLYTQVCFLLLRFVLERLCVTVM
Procedure, shortened: as §1

ETV2 = target: T10, ETV2 (Homo sapiens, UniProt O00321 1-342); settings: protein: recombinant; tags: N-terminal GST; dsDNA, one strand shown
T10 sequence: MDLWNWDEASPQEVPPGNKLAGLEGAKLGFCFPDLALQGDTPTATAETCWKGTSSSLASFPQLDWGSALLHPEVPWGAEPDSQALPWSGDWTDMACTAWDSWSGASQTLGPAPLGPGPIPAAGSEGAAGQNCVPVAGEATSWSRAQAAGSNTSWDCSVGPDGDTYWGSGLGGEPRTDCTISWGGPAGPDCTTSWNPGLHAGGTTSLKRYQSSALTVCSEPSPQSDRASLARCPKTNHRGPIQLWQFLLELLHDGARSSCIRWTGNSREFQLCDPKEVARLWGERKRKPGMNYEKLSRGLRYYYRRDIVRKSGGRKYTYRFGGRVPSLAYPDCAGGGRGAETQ
Procedure, shortened: as §1

ELF3 = target: T11, ELF3 (Homo sapiens, UniProt P78545 1-371); settings: protein: recombinant; tags: N-terminal GST; dsDNA, one strand shown
T11 sequence: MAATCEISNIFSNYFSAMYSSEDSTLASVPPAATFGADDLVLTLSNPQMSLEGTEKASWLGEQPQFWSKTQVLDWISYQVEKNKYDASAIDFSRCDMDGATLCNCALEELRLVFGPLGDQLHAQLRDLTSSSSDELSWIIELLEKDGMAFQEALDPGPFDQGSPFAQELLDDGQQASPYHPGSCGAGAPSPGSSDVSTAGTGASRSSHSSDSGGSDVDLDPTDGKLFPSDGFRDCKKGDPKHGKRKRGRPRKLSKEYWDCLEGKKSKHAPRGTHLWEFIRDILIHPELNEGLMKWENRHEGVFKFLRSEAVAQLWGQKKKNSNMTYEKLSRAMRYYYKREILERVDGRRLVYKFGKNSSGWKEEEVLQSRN
Procedure, shortened: as §1

CRX = CRX (Homo sapiens, UniProt O43186 1-299); settings: protein: recombinant; tags: N-terminal GST; dsDNA, one strand shown
Sequence of CRX (O43186 whole entry): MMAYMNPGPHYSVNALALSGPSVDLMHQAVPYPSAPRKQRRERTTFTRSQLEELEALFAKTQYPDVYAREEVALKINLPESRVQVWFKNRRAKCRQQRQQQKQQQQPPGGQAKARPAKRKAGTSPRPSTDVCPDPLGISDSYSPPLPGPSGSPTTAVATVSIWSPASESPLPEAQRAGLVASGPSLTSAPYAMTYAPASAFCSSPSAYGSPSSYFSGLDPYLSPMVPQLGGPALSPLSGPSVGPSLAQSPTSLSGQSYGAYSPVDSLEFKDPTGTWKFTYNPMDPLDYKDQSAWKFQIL
Procedure, shortened: as §1

ETV1 = ETV1 (Homo sapiens, UniProt P50549 1-477); settings: protein: recombinant; tags: N-terminal GST; dsDNA, one strand shown
Sequence of ETV1 (P50549 whole entry): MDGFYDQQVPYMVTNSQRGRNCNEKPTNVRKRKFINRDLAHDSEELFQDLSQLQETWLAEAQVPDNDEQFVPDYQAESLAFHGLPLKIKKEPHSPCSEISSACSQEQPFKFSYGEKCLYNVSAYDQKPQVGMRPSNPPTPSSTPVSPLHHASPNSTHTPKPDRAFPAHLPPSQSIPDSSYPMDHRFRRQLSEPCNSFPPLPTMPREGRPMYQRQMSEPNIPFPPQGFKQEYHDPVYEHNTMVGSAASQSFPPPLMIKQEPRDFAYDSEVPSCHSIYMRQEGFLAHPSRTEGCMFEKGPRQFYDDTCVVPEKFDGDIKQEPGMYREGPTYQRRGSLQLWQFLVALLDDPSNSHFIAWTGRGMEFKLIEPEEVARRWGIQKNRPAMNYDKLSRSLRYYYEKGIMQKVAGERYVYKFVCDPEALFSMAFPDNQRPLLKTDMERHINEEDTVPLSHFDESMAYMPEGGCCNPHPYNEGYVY
Procedure, shortened: as §1

TACTAT
binding signal (FLI1): 1.5 fold enrichment (6-mer frequency, TF over GST control) | binding signal (ELK1): 1.24 fold enrichment (6-mer frequency, TF over GST control) | binding signal (GABPA): 1.44 fold enrichment (6-mer frequency, TF over GST control) | binding signal (ERG): 1.33 fold enrichment (6-mer frequency, TF over GST control) | binding signal (ELF1): 1.31 fold enrichment (6-mer frequency, TF over GST control) | binding signal (EHF): 1.39 fold enrichment (6-mer frequency, TF over GST control) | binding signal (SPI1): 1.3 fold enrichment (6-mer frequency, TF over GST control) | binding signal (SPIB): 1.42 fold enrichment (6-mer frequency, TF over GST control) | binding signal (ELK3): 1.24 fold enrichment (6-mer frequency, TF over GST control) | binding signal (FEV): 1.31 fold enrichment (6-mer frequency, TF over GST control) | binding signal (ETV5): 1.31 fold enrichment (6-mer frequency, TF over GST control) | binding signal (HSF1): 1.37 fold enrichment (6-mer frequency, TF over GST control) | binding signal (SPIC): 1.45 fold enrichment (6-mer frequency, TF over GST control) | binding signal (ELF4): 1.35 fold enrichment (6-mer frequency, TF over GST control) | binding signal (ELK4): 1.33 fold enrichment (6-mer frequency, TF over GST control) | binding signal (ETV2): 1.4 fold enrichment (6-mer frequency, TF over GST control) | binding signal (ELF3): 1.2 fold enrichment (6-mer frequency, TF over GST control) | binding signal (CRX): 1.48 fold enrichment (6-mer frequency, TF over GST control) | binding signal (ETV1): 1.28 fold enrichment (6-mer frequency, TF over GST control)

Source: paper PMC7862700, “An all-to-all approach to the identification of sequence-specific readers for epigenetic DNA modifications on cytosine”
